# Results: PubChem BioAssay (EPA / NIEHS)
# Calls of active or inactive are those of the source. Rule for the calls: active = hit-call score of the fitted dose curve at least 0.9, where 1 is the maximum; inactive = score below 0.9.
# Key:
# Conditions in all cases: mRNA level, 48 h; actives raise or lower the signal
# [1] = read-out: Peroxisomal acyl-coenzyme A oxidase 1 (ACOX1) gene, ACOX1 (gene 51); assay: LTEA_HepaRG_ACOX1: Life Technologies and Expression Analysis (LTEA) Assay for Peroxisomal acyl-coenzyme A oxidase 1 (ACOX1) gene using HepaRG (AID 2283467)
# Method in brief: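 Measured by qRT-PCR against three housekeeping genes: ACOX1 transcript change in human HepaRG cells after 48 h dosing. Concentrations ran up to 100 uM in half-log steps. Curves were fitted bidirectionally relative to 0.5% DMSO.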
# [2] = read-out: Bcl-2 (BAD) gene, BAD (gene 572); assay: LTEA_HepaRG_BAD: Life Technologies and Expression Analysis (LTEA) Assay for Bcl-2 (BAD) gene using HepaRG (AID 2283469)
# Method in brief: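 BAD transcript change, measured by qRT-PCR against three housekeeping genes and fitted in both directions relative to 0.5% DMSO, after 48 h chemical treatment of human HepaRG liver cells at concentrations up to 100 uM.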
# [3] = read-out: Bcl-2 (BAX) gene, BAX (gene 581); assay: LTEA_HepaRG_BAX: Life Technologies and Expression Analysis (LTEA) Assay for Bcl-2 (BAX) gene using HepaRG (AID 2283470)
# Method in brief: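 Differentiated HepaRG cells exposed 48 h in serum-free induction medium, eight half-log concentrations from 100 uM, in duplicate, 0.5% DMSO vehicle. BAX mRNA by TaqMan qRT-PCR, normalised to ACTB, GAPDH and POLR2A.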
# [4] = read-out: adenosine kinase (ADK) gene, ADK (gene 132); assay: LTEA_HepaRG_ADK: Life Technologies and Expression Analysis (LTEA) Assay for adenosine kinase (ADK) gene using HepaRG (AID 2283471)
# Method in brief: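 HepaRG (human liver), 48 h chemical exposure, 8-pt half-log series, top 100 uM, 0.5% DMSO vehicle. Readout: ADK mRNA by qRT-PCR vs housekeeping genes; bidirectional curve fit relative to DMSO baseline.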
# [5] = read-out: Alpha-fetoprotein (AFP) gene, AFP (gene 174); assay: LTEA_HepaRG_AFP: Life Technologies and Expression Analysis (LTEA) Assay for Alpha-fetoprotein (AFP) gene using HepaRG (AID 2283472)
# Method in brief: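 Differentiated human HepaRG cells exposed 48 h in serum-free induction medium, 8-point half-log series from 100 uM in 0.5% DMSO, duplicate. AFP mRNA by qRT-PCR, normalized to ACTB, GAPDH, POLR2A; bidirectional fit vs DMSO.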
# [6] = read-out: BCL2L11 (gene 10018); assay: LTEA_HepaRG_BCL2L11: Life Technologies and Expression Analysis (LTEA) Assay for Bcl-2 (BCL2L11) gene using HepaRG (AID 2283473)
# Method in brief: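 Read-out is BCL2L11 transcript level by qRT-PCR, normalized to three housekeeping genes and fitted bidirectionally against 0.5% DMSO vehicle. HepaRG cells received chemicals for 48 h in serum-free induction medium, 100 uM down in half-log dilutions.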
# [7] = read-out: Apolipoprotein A-V (APOA5) gene, APOA5 (gene 116519); assay: LTEA_HepaRG_APOA5: Life Technologies and Expression Analysis (LTEA) Assay for Apolipoprotein A-V (APOA5) gene using HepaRG (AID 2283474)
# Method in brief: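 Readout is APOA5 transcript level by qRT-PCR on Fluidigm dynamic arrays, normalized to three housekeeping genes. HepaRG cultures received chemicals for 48 h at up to 100 uM (half-log steps, 0.5% DMSO), with gain or loss scored relative to DMSO.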
# [8] = read-out: Apoptosis regulator Bcl-2 (Homo sapiens) (UniProt P10415); assay: LTEA_HepaRG_BCL2: Life Technologies and Expression Analysis (LTEA) Assay for Bcl-2 gene using HepaRG (AID 2283475)
# Method in brief: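 Differentiated human HepaRG cells in serum-free induction medium exposed 48 h, in duplicate, to 8-point half-log series from 100 uM in 0.5% DMSO. BCL2 mRNA by qRT-PCR (TaqMan/Fluidigm), normalized to ACTB, GAPDH, POLR2A; bidirectional fit against DMSO.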
# [9] = read-out: Bcl-2 (BID) gene, BID (gene 637); assay: LTEA_HepaRG_BID: Life Technologies and Expression Analysis (LTEA) Assay for Bcl-2 (BID) gene using HepaRG (AID 2283476)
# Method in brief: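 Gene expression by qRT-PCR in HepaRG cells after 48 h exposure, duplicate wells, eight half-log concentrations topping at 100 uM in 0.5% DMSO. Normalized to ACTB, GAPDH, POLR2A; bidirectional fitting relative to DMSO.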
# [10] = read-out: Caspase-3 (Homo sapiens) (UniProt P42574); assay: LTEA_HepaRG_CASP3: Life Technologies and Expression Analysis (LTEA) Assay for cysteine-aspartic acid protease (CASP3) using HepaRG (AID 2283477)
# Method in brief: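 Read-out is CASP3 mRNA level by TaqMan qRT-PCR in human HepaRG cells after 48 h chemical exposure. Eight half-log concentrations topping at 100 uM were tested in 0.5% DMSO; gain or loss was fitted relative to DMSO.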
# [11] = read-out: Cytochrome P450 (CYP24A1), CYP24A1 (gene 1591); assay: LTEA_HepaRG_CYP24A1: Life Technologies and Expression Analysis (LTEA) Assay for Cytochrome P450 (CYP24A1) using HepaRG (AID 2283478)
# Method in brief: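 HepaRG, 48 h chemical exposure, 8-pt half-log CRC from 100 uM, 0.5% DMSO vehicle, duplicates. Endpoint: CYP24A1 mRNA by Fluidigm TaqMan qRT-PCR, normalized ACTB/GAPDH/POLR2A; gain/loss fit vs DMSO.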
# [12] = read-out: Cytochrome P450 (CYP1A2), CYP1A2 (gene 1544); assay: LTEA_HepaRG_CYP1A2: Life Technologies and Expression Analysis (LTEA) Assay for Cytochrome P450 (CYP1A2) using HepaRG (AID 2283479)
# Method in brief: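 CYP1A2 transcript induction or loss, quantified by Fluidigm qRT-PCR against three housekeeping genes, was fitted bidirectionally against 0.5% DMSO controls. Human HepaRG cells received eight half-log concentrations from 100 uM over 48 h.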
# [13] = read-out: cysteine-aspartic acid protease (CASP8), CASP8 (gene 841); assay: LTEA_HepaRG_CASP8: Life Technologies and Expression Analysis (LTEA) Assay for cysteine-aspartic acid protease (CASP8) using HepaRG (AID 2283480)
# Method in brief: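 HepaRG, 48 h exposure, duplicate wells; 8 conc, half-log from 100 uM, 0.5% DMSO. Serum-free induction medium. CASP8 mRNA by TaqMan qRT-PCR, norm. ACTB/GAPDH/POLR2A; gain/loss fitted vs DMSO.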
# [14] = read-out: Cytochrome P450 (CYP2B6), CYP2B6 (gene 1555); assay: LTEA_HepaRG_CYP2B6: Life Technologies and Expression Analysis (LTEA) Assay for Cytochrome P450 (CYP2B6) using HepaRG (AID 2283481)
# Method in brief: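 HepaRG cells plated 48 h, switched to serum-free induction medium, then dosed 48 h (8 points, half-log from 100 uM, 0.5% DMSO). RNA isolated; CYP2B6 expression measured by qRT-PCR; gain or loss fitted relative to DMSO.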
# [15] = read-out: Cytochrome P450 2C19 (Homo sapiens) (UniProt P33261); assay: LTEA_HepaRG_CYP2C19: Life Technologies and Expression Analysis (LTEA) Assay for CYP2C19 using HepaRG (AID 2283482)
# Method in brief: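 Transcript levels of CYP2C19 were quantified by qRT-PCR after HepaRG cells were treated for 48 hours with test chemicals up to 100 uM (eight half-log concentrations, 0.5% DMSO vehicle). Gain or loss of signal was fitted relative to DMSO.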
# [16] = read-out: CYP2C8 (gene 1558); assay: LTEA_HepaRG_CYP2C8: Life Technologies and Expression Analysis (LTEA) Assay for CYP2C8 using HepaRG (AID 2283483)
# Method in brief: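 CYP2C8 mRNA induction or loss, by qRT-PCR normalized to ACTB/GAPDH/POLR2A, is read in HepaRG cells after 48 h treatment. Concentrations run from 100 uM down in half-log dilutions, with 0.5% DMSO as vehicle and baseline.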
# [17] = read-out: CYP2C9 (gene 1559); assay: LTEA_HepaRG_CYP2C9: Life Technologies and Expression Analysis (LTEA) Assay for CYP2C9 using HepaRG (AID 2283484)
# Method in brief: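 Cells plated 48 h, switched to serum-free induction medium, then treated in duplicate for 48 h at eight concentrations (max 100 uM, 0.5% DMSO). RNA then analysed by qRT-PCR for CYP2C9; curves fitted in both directions relative to DMSO.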
# [18] = read-out: CYP2E1 (gene 1571); assay: LTEA_HepaRG_CYP2E1: Life Technologies and Expression Analysis (LTEA) Assay for CYP2E1 using HepaRG (AID 2283485)
# Method in brief: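 HepaRG cells, plated 48 h, then exposed 48 h in serum-free induction medium to eight half-log concentrations from 100 uM in 0.5% DMSO, duplicate. CYP2E1 mRNA by qRT-PCR, normalized to ACTB/GAPDH/POLR2A; bidirectional fit versus DMSO.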
# [19] = read-out: CYP4A11 (gene 1579); assay: LTEA_HepaRG_CYP4A11: Life Technologies and Expression Analysis (LTEA) Assay for CYP4A11 using HepaRG (AID 2283486)
# Method in brief: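 HepaRG, 48 h chem exposure, 8 conc (100 uM top, half-log), 0.5% DMSO vehicle; qRT-PCR readout, housekeeping-gene normalized; bidirectional curve fit vs DMSO baseline.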
# Sequence of Caspase-3 (Homo sapiens) (P42574 whole entry, looked up): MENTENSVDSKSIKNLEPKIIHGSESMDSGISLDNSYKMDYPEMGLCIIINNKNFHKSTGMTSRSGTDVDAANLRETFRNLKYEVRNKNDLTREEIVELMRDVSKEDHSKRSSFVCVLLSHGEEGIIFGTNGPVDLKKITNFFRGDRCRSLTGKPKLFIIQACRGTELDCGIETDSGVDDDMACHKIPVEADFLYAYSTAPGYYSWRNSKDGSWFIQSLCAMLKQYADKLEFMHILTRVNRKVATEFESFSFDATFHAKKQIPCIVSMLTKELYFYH
# Sequence of Cytochrome P450 2C19 (Homo sapiens) (P33261 whole entry, looked up): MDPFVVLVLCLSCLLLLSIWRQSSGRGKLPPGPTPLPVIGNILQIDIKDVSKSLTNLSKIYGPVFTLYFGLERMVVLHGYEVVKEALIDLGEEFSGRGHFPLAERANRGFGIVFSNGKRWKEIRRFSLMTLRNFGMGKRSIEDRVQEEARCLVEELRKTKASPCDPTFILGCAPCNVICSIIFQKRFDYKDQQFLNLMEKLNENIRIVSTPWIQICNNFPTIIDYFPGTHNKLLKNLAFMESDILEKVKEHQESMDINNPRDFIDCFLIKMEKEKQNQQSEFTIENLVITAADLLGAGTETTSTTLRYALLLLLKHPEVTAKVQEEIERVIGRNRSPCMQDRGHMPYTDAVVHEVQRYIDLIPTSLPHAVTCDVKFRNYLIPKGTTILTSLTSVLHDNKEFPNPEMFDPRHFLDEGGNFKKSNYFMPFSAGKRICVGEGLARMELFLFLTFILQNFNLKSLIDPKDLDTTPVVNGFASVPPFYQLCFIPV
# Sequence of Apoptosis regulator Bcl-2 (Homo sapiens) (P10415 whole entry, looked up): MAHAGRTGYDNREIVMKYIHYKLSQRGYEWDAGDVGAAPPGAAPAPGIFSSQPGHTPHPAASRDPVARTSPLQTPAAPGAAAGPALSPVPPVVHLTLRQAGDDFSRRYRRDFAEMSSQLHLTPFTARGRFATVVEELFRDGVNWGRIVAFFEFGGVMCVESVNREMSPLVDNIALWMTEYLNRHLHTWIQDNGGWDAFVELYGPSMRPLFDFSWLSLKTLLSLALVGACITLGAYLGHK
smiles,measurement,setting,value
Cc1cccc(C)c1N,outcome,[1],inactive
same,outcome,[2],inactive
same,outcome,[3],inactive
same,outcome,[4],inactive
same,outcome,[5],inactive
same,outcome,[6],inactive
same,outcome,[7],inactive
same,outcome,[8],inactive
same,outcome,[9],inactive
same,outcome,[10],inactive
same,outcome,[11],inactive
same,outcome,[12],inactive
same,outcome,[13],inactive
same,AC50,[14],19.3 µM (active)
same,outcome,[15],inactive
same,outcome,[16],inactive
same,outcome,[17],inactive
same,outcome,[18],inactive
same,outcome,[19],inactive
O=C(O)C(F)(F)C(F)(F)C(F)(F)C(F)(F)C(F)(F)F,AC50,[1],9.92 µM (active)
same,outcome,[2],inactive
same,outcome,[3],inactive
same,AC50,[4],3 µM (active)
same,outcome,[5],inactive
same,outcome,[6],inactive
same,outcome,[7],inactive
same,outcome,[8],inactive
same,outcome,[9],inactive
same,AC50,[10],9.92 µM (active)
same,outcome,[11],inactive
same,outcome,[12],inactive
same,outcome,[13],inactive
same,AC50,[14],19.6 µM (active)
same,AC50,[15],5.35 µM (active)
same,AC50,[16],8.32 µM (active)
same,AC50,[17],9.92 µM (active)
same,outcome,[18],inactive
same,AC50,[19],50 µM (active)
Clc1ccc(C(c2ccccc2Cl)C(Cl)(Cl)Cl)cc1 (stereo not drawn),outcome,[1],inactive
same,outcome,[2],inactive
same,outcome,[3],inactive
same,outcome,[4],inactive
same,AC50,[5],36.3 µM (active)
same,outcome,[6],inactive
same,AC50,[7],10.7 µM (active)
same,outcome,[8],inactive
same,outcome,[9],inactive
same,outcome,[10],inactive
same,outcome,[11],inactive
same,outcome,[12],inactive
same,AC50,[14],0.213 µM (active)
same,AC50,[15],1.76 µM (active)
same,AC50,[16],0.794 µM (active)
same,outcome,[17],inactive
same,AC50,[18],39.8 µM (active)
same,AC50,[19],40.7 µM (active)
Clc1ccc(Cl)cc1,outcome,[1],inactive
same,outcome,[2],inactive
same,outcome,[3],inactive
same,outcome,[4],inactive
same,outcome,[5],inactive
same,outcome,[6],inactive
same,outcome,[7],inactive
same,outcome,[8],inactive
same,outcome,[9],inactive
same,outcome,[10],inactive
same,outcome,[11],inactive
same,outcome,[12],inactive
same,outcome,[14],inactive
same,outcome,[15],inactive
same,outcome,[16],inactive
same,outcome,[17],inactive
same,outcome,[18],inactive
same,outcome,[19],inactive
Nn1cnnc1,outcome,[1],inactive
same,outcome,[2],inactive
same,outcome,[3],inactive
same,outcome,[4],inactive
same,outcome,[5],inactive
same,outcome,[6],inactive
same,outcome,[7],inactive
same,outcome,[8],inactive
same,outcome,[9],inactive
same,outcome,[10],inactive
same,outcome,[11],inactive
same,outcome,[12],inactive
same,outcome,[13],inactive
same,outcome,[14],inactive
same,outcome,[15],inactive
same,outcome,[16],inactive
same,outcome,[17],inactive
same,outcome,[18],inactive
same,outcome,[19],inactive
